# Results reported in PubChem BioAssay AID624171 (National Center for Advancing Translational Sciences (NCATS), 2012).
# Hit rate of the full screen: of about 410,000 compounds, about 1,200 (0.29%) were called active. About 2% were inconclusive and are not listed. What follows is part of a selection rich in actives, with near analogues and random picks from the rest. A number with no mark means an inactive call. Calls come from the whole dose curve; as a rule, active = well fitted activation curve with a large enough effect; inconclusive = small, poorly fitted or top-dose-only effect; inactive = flat fitted curve, though single readings scatter.
# Assay: qHTS of Nrf2 Activators; note: nearly all actives have a fitted effect of over 65% in size; for activation: % of control where 0% means no effect
# Details: AREc32 ARE-luciferase reporter (MCF7-derived line), luminescence, 24 h; series mostly up to 46.1 µM; activation: at the top concentration
# Excerpt: Many diseases have some form of oxidative stress injury and ties to inflammation, causing a host of problems for the patient. The antioxidant response element (ARE) plays an important role in alleviating the harmful effects of oxidative stress. The antioxidant response element (ARE) is a transcriptional regulatory element involved in the activation of genes coding for a number of antioxidant proteins and detoxifying enzymes. These enzymes work in concert to protect tissues from oxidative insults and chemical toxicities in human hepatocytes and immune cells. The protective effects of ARE activation are primarily triggered through Nrf2 (NF-E2-related factor) binding to and activating AREs. It is known that Nrf2 controls the production of over 250 antioxidant and detoxification proteins (Hu et al., 2006), thereby protecting tissues by increasing cellular antioxidant content and suppressing inflammatory signaling pathways. The transcription factor Nrf2 is a central link between oxidative chemicals, such as phenolic antioxidants and electrophilic compounds, and the activation of ARE. Nrf2 levels are constitutively low as a consequence of its interaction with Keap1, which targets its degradation (Zipper and Mulcahy, 2002). Electrophiles react with key cysteine residues in Keap1, releasing Nrf2 and allowing its translocation to the nucleus. Once within the nucleus, Nrf2 complexes with coactivators such as p300, and binds to the AREs to induce gene transcription of cytoprotective enzymes, resulting in the prevention of toxicity. Activation of Nrf2 protects tissues by increasing cellular antioxidant content and suppressing inflammatory signaling pathways. Identifying novel and potent Nrf2 activators by using the AREc32 cell line to detect ARE activation by small molecules will lead to the identification and development of probes to study protective pathways in multiple tissues. These specific probes are essential to study the ARE pathway, and eventually to determine whether this pathway does activate genes that could protect against a host of diseases, including cardiovascular diseases, obesity, diabetes, Alzheimer's, and Parkinson's disease.
# This project's aim is to identify novel and potent Nrf2 activators by using the AREc32 cell line to detect ARE activation by small molecules, which will lead to the identification and development of probes to study the ARE pathway.
# NIH Chemical Genomics Center [NCGC]
# NIH Molecular Libraries Probe Centers Network [MLPCN]
# Assay Submitter (PI): Curtis Klaassen, University of Kansas Medical Center
# 5 uL of 1000 cells/well of AREc32_Fluc cells are seeded into 1536-well plate in OPTI-MEM medium with 5% FBS. The plates are incubated overnight at 37 deg C with 5% CO2. Then through pin tool transfer, 23 nL of compounds are added to each well before a 24 hr incubation at 37 deg C with 5% CO2. After the addition of 2.5 uL of Steady-Glo. the plates are kept at RT for 30 min, before they are read on the ViewLux.
# Potency is the fitted concentration of half-maximal effect.
SMILES,activation [%],Potency
CCNc1nc2[nH]c(=O)c3c(c2s1)OC(N)=C(C#N)C3c1cccs1 (stereo not given),2.92,
COc1ccc(C2C=C(C)Oc3c2c(=O)oc2ccccc32)cc1OC (stereo not given),-1.49,
Cc1ccc(-n2c(/C=C/c3cccc(C(F)(F)F)c3)nc3ccccc3c2=O)cc1,3.6,
N#CC1=C(N)Oc2c(c(=O)oc3ccccc23)C1c1ccccc1OC(=O)c1cccs1 (stereo not given),,11.2 µM (active)
Cc1cccc(Cn2cccc(C(=O)Nc3ccc4c(c3)OCCO4)c2=O)c1,-0.518,
